Experimental findings from the supplement of paper PMC4166925 are described below.

± gives the standard deviation of the averaged measurements. The full ranking holds about 33,000 sequences; the median of “E-score (dimensionless, -0.5 to 0.5)” is about -0.049, and the highest 2% start at about 0.37. This is one part of a sample in which the highest values are shown more often than they occur.

For this assay, the system named is T1, PmTbr T-box DNA-binding domain (GST fusion).
T1 sequence: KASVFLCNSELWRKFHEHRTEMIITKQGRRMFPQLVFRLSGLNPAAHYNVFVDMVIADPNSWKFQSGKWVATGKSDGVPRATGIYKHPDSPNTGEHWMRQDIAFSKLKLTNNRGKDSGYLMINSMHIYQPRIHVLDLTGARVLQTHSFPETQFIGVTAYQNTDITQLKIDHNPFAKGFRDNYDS
As to the kind of experiment: PBM E-score of 8-mer (E-score (dimensionless, -0.5 to 0.5)); Tbr is Tbrain of the sea star Patiria miniata (Pm) or the sea urchin Strongylocentrotus purpuratus (Sp); higher = stronger binding preference. Conditions: the construct has about 5 more residues each side. Put shortly: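 Expression of GST-fused Tbr T-box DNA-binding domains, each holding the full T-box plus roughly five flanking residues, was carried out in BL21 E. coli at 20 °C, with purification by glutathione affinity chromatography. Universal Agilent arrays made double-stranded by primer extension were incubated with the protein at 200 nM in PBS (pH 7.5), then scanned and quantified. All ungapped 8-mers were scored from probe intensities, and each received an enrichment E-score from the Universal PBM Analysis Suite, averaged over duplicate arrays.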
In the case of AGAGTGCA, the “PBM E-score of 8-mer” value is 0.0698 ± 0.0037.

As for ATACCCTG, the “PBM E-score of 8-mer” value was -0.154 ± 0.04.

For CACCTGAC, the “PBM E-score of 8-mer” value came to 0.387 ± 0.018.

Consider ACGAACTG, for which the “PBM E-score of 8-mer” value was 0.0451 ± 0.03.

As to CACGGGTC, the “PBM E-score of 8-mer” value amounted to 0.0871 ± 0.051.

Take AGGTGGAG: the “PBM E-score of 8-mer” value was 0.141 ± 0.0032.

With CCACCACG, the “PBM E-score of 8-mer” value amounted to -0.00839 ± 0.13.

In the case of ATACTCCG, the “PBM E-score of 8-mer” value is -0.00617 ± 0.029.

Turning to CAGGTGCC, the “PBM E-score of 8-mer” value was determined as 0.4 ± 0.0072.

Turning to AAGCGTGG, the “PBM E-score of 8-mer” value came out at 0.0213 ± 0.089.

On to CACCTCTG, for which the “PBM E-score of 8-mer” value came out at 0.4165 ± 0.00058.

For the sequence TACCTACA, the “PBM E-score of 8-mer” value was -0.2971 ± 0.00036.

AGACTAGG: the “PBM E-score of 8-mer” value worked out at -0.0553 ± 0.059.

As to CGCGTGAC, the “PBM E-score of 8-mer” value came out at 0.342 ± 0.0057.

As to AACCCTGA, the “PBM E-score of 8-mer” value amounted to -0.108 ± 0.0053.

With CCAGTTCA, the “PBM E-score of 8-mer” value is -0.052 ± 0.044.

With GCGTGAGA, the “PBM E-score of 8-mer” value came to 0.368 ± 0.021.

CATGTCAA: the “PBM E-score of 8-mer” value was -0.00945 ± 0.065.

As to CAGAACCA, the “PBM E-score of 8-mer” value was -0.232 ± 0.018.

In the case of AGGTGTGG, the “PBM E-score of 8-mer” value is 0.483 ± 0.0024.

Take ATTAGAAC: the “PBM E-score of 8-mer” value amounted to -0.161 ± 0.0031.

As for CACAGCCG, the “PBM E-score of 8-mer” value is -0.0675 ± 0.11.

For CGTGTGAC, the “PBM E-score of 8-mer” value came out at 0.4054 ± 0.0011.

Take GGCTAGAC: the “PBM E-score of 8-mer” value came to -0.231 ± 0.029.

In the case of ATGTCACG, the “PBM E-score of 8-mer” value worked out at 0.262 ± 0.012.

Turning to AGGAGAAA, the “PBM E-score of 8-mer” value turned out to be -0.109 ± 0.19.

As to AGGGGGTG, the “PBM E-score of 8-mer” value was 0.316 ± 0.027.

In the case of CCATGGCC, the “PBM E-score of 8-mer” value was -0.263 ± 0.011.

As to GTTGACGA, the “PBM E-score of 8-mer” value came out at 0.211 ± 0.012.

Consider AGTGTTAC, for which the “PBM E-score of 8-mer” value is 0.3946 ± 0.0021.

For AACACTCG, the “PBM E-score of 8-mer” value was determined as 0.237 ± 0.037.

On to ATTAGCAA, for which the “PBM E-score of 8-mer” value was 0.12 ± 0.092.

As for CGTGCGAA, the “PBM E-score of 8-mer” value was 0.448 ± 0.0091.

For GGTAGAGA, the “PBM E-score of 8-mer” value came out at -0.124 ± 0.0055.

For the sequence CCCGCACC, the “PBM E-score of 8-mer” value was 0.3 ± 0.031.

With GGGCCTAA, the “PBM E-score of 8-mer” value was -0.148 ± 0.024.

Regarding CCCCAGAG, the “PBM E-score of 8-mer” value came to -0.096 ± 0.018.

Regarding CCGCTGAA, the “PBM E-score of 8-mer” value is -0.279 ± 0.04.

AGCTGTGC: the “PBM E-score of 8-mer” value came to 0.182 ± 0.0098.

In the case of ACTTGCGA, the “PBM E-score of 8-mer” value came out at 0.386 ± 0.006.

On to CAAACCCC, for which the “PBM E-score of 8-mer” value came to -0.155 ± 0.069.

With AACACTGA, the “PBM E-score of 8-mer” value was 0.182 ± 0.069.

Turning to AAAGGTCA, the “PBM E-score of 8-mer” value is -0.303 ± 0.043.

In the case of GAGGGTGC, the “PBM E-score of 8-mer” value was determined as 0.389 ± 0.018.

Consider GTGTTGAA, for which the “PBM E-score of 8-mer” value is 0.4 ± 0.013.

For GGCATTAA, the “PBM E-score of 8-mer” value was -0.146 ± 0.0047.

Turning to CCACTTGC, the “PBM E-score of 8-mer” value was 0.158 ± 0.056.

For the sequence CATGCGAA, the “PBM E-score of 8-mer” value was 0.108 ± 0.046.

For CCCACATA, the “PBM E-score of 8-mer” value was found to be -0.214 ± 0.08.

For GAATTCCC, the “PBM E-score of 8-mer” value turned out to be 0.0309 ± 0.029.

For the sequence TGAGCAAA, the “PBM E-score of 8-mer” value is 0.0705 ± 0.069.

With TGGGTGAA, the “PBM E-score of 8-mer” value is -0.158 ± 0.043.

For the sequence GTGAGAGA, the “PBM E-score of 8-mer” value is 0.319 ± 0.015.

As for AGACCACT, the “PBM E-score of 8-mer” value turned out to be -0.234 ± 0.093.

For the sequence AGAAGGGA, the “PBM E-score of 8-mer” value is -0.301 ± 0.082.

On to CTGTTAGA, for which the “PBM E-score of 8-mer” value is 0.118 ± 0.0087.

On to TATGTGAA, for which the “PBM E-score of 8-mer” value was 0.11 ± 0.1.

For the sequence GGCAACGA, the “PBM E-score of 8-mer” value is 0.0835 ± 0.033.

In the case of TGTCTAAA, the “PBM E-score of 8-mer” value was -0.0695 ± 0.011.

With AACACCAA, the “PBM E-score of 8-mer” value is 0.393 ± 0.011.

As to ATCACCAA, the “PBM E-score of 8-mer” value was found to be 0.17 ± 0.016.

Consider GTGTTAGA, for which the “PBM E-score of 8-mer” value turned out to be 0.419 ± 0.0094.

Turning to ACAGCGCA, the “PBM E-score of 8-mer” value was -0.0538 ± 0.03.

Regarding AAAGACTC, the “PBM E-score of 8-mer” value was -0.156 ± 0.018.

On to GCTGGCAC, for which the “PBM E-score of 8-mer” value was determined as 0.234 ± 0.064.

As to AATACTTG, the “PBM E-score of 8-mer” value stood at -0.0724 ± 0.093.

For CAGCATAC, the “PBM E-score of 8-mer” value is -0.00656 ± 0.045.

Regarding GGCGACAC, the “PBM E-score of 8-mer” value was 0.402 ± 0.019.

Regarding CCTAGCAC, the “PBM E-score of 8-mer” value is 0.3709 ± 0.0033.

Consider CAGGTGCG, for which the “PBM E-score of 8-mer” value came out at 0.4533 ± 0.0028.

Consider ACCACCAA, for which the “PBM E-score of 8-mer” value was determined as 0.0394 ± 0.048.

In the case of GTATGCCA, the “PBM E-score of 8-mer” value was -0.0108 ± 0.032.

With CTTCTATC, the “PBM E-score of 8-mer” value was -0.198 ± 0.025.

Take CCCACACC: the “PBM E-score of 8-mer” value amounted to 0.43 ± 0.019.

With AGGTGGTA, the “PBM E-score of 8-mer” value came out at 0.415 ± 0.0043.

Take CCCAGGGG: the “PBM E-score of 8-mer” value was -0.162 ± 0.093.

For the sequence GACTGAGA, the “PBM E-score of 8-mer” value worked out at -0.181 ± 0.085.

As for AAGTGTAC, the “PBM E-score of 8-mer” value was 0.0291 ± 0.019.

ATTGCTCG: the “PBM E-score of 8-mer” value is -0.0286 ± 0.034.

Regarding ATTATCAG, the “PBM E-score of 8-mer” value came out at -0.0355 ± 0.028.

As for ACACCTAG, the “PBM E-score of 8-mer” value is 0.462 ± 0.0066.

For the sequence CTTCACCC, the “PBM E-score of 8-mer” value was 0.0387 ± 0.019.

In the case of GACACGTA, the “PBM E-score of 8-mer” value worked out at 0.317 ± 0.029.

Take AGCCTCCT: the “PBM E-score of 8-mer” value turned out to be -0.194 ± 0.057.

For GTCGTTCA, the “PBM E-score of 8-mer” value was 0.19 ± 0.052.

Consider AGTGTGTC, for which the “PBM E-score of 8-mer” value was 0.248 ± 0.0093.
